# Reference: ChEMBL document CHEMBL3988442, “University of Dundee, Small-Polar-MMV Screening Library” (2021)
# About 960 (1.5%) of roughly 66,000 compounds showed an effect of 50% or more. Shown is part of a subset that was picked to be rich in strong results.
# Test system: Trypanosoma brucei
# Experiment: Trypanosoma brucei 72 hour study
# Type: functional, organism-based
# Design: scale not given: in the data most compounds retested in dose-response had high values
SMILES,"Percent Effect (30.3 µM, […]) [%]","Percent Effect (30 µM, 30.03 µM) [%]"
Cc1cc(C)n(-c2nc(C(=O)NCCN3CCC(C)CC3)cs2)n1,41.67,
CN(C)C[C@@H]1C[C@@H]2CN(C(=O)c3ccoc3)CC[C@@H]2N1CC1CC1.O=C(O)C(F)(F)F,-22.29,
CS(=O)(=O)N1C[C@H]2CCC[C@@]2(COc2ccccn2)C1.O=C(O)C(F)(F)F,,-36.44
CN1CCCc2c1nc1c(c2N)CCCC1.O=C(O)C(=O)O,6.357,
Cc1ccc(CN(CCCn2ccnc2)Cc2cnc(N(C)C)nc2)s1.O=C(O)CC(O)(CC(=O)O)C(=O)O,-19.58,
COc1cccc([C@@H]2N[C@H](c3nccs3)Cc3ccsc32)c1OC,100.1,
COCC1CN(c2ccc(C)nn2)Cc2cnn(CC3CCOCC3)c21.O=C(O)C(F)(F)F.O=C(O)C(F)(F)F (configuration not stated),-39.18,
CN(C)c1ncc2c(O)nc(C3CCNCC3)cc2n1.Cl,-29.5,
FC(F)(F)c1ccccc1CCC1CCCN(Cc2cscn2)C1 (configuration not stated),51.05,
CO[C@H]1CCN(c2nnc(C)s2)C[C@@H]1Cc1ccccc1.O=C(O)C(F)(F)F,12.72,
Cc1c[nH]nc1C1CCN(C(=O)Cn2cccn2)C1 (configuration not stated),-30.39,
CNC(=O)CN1CCOCC2(C1)CN(C(=O)CC(C)C)CCO2.O=C(O)C(F)(F)F (configuration not stated),,-16.33
Cc1ncccc1OC1(C(=O)NCCNc2ccccc2)CCNCC1,0.199,
Cc1nc(Nc2ncccn2)cc(C2CCCN2CC(C)C)n1 (configuration not stated),,-16.62
O=C(Nc1ccccn1)c1csc(NC2CCCC2)n1,,1.318
Fc1ccc(CN2CCC(F)(F)C3(CCN(c4cnccn4)C3)C2)cc1.O=C(O)C(F)(F)F.O=C(O)C(F)(F)F (configuration not stated),93.17,
C[C@@H]1CN(Cc2cccnc2)C[C@]12CCN(CCN1CCCC1)C2=O.O=C(O)C(F)(F)F.O=C(O)C(F)(F)F.O=C(O)C(F)(F)F,-30.87,
Cc1cc(N2CCN(C(=O)[C@@H]3C[C@@H]4C=C[C@H]3C4)CC2)nc2ccccc12,18.47,
CNCc1ccc([C@@H]2CN(C(C)=O)C[C@H]2C(N)=O)cc1.Cl,-4.211,
Cc1nccn1CCCn1cncc1-c1ccc2c(c1)CCC(C)N2C.Cl (configuration not stated),17.11,
CN(c1ccncn1)C1CC2(CCN(C(=O)Cc3cccs3)C2)C1 (configuration not stated),-10.04,
O=C(C1CCOCC1)N1CCc2ncc(CN3CCOCC3)n2CC1.O=C(O)C(F)(F)F,-405.3,
CN(c1ncc(C(=O)NCc2ccccc2)c(N)n1)C1CCCCC1,91.96,
CSc1nccc(N2CCC3(CCCN(Cc4ccc(F)cc4)C3)C2)n1 (configuration not stated),100.4,

SMILES,"Percent Effect (30.3 µM, […]) [%]","Percent Effect (30 µM, 30.03 µM) [%]"
Cc1ccc(CN2CC[C@H]3C[C@H](C(=O)N(C)C)O[C@H]3C2)cc1.O=C(O)C(F)(F)F,,45.02
Cc1nc[nH]c1CN1CCN(C(=O)C2(C)CC2)[C@H]2CS(=O)(=O)C[C@H]21,,1.317
CCSc1cncc(N2CCC(NC(=O)C3CCCCC3)CC2)n1,77.16,
O=C(c1cc(Cl)c[nH]1)N1CCCC(c2cc(C(F)(F)F)[nH]n2)C1 (configuration not stated),80.28,
CCc1nc(-c2cncnc2C2CCCNC2)no1.Cl (configuration not stated),10,
O=C(NCCC1COc2ccccc2O1)c1ccc(-c2cn[nH]c2)nc1 (configuration not stated),,81.06
CC(C)CNC(=O)[C@H]1CCS(=O)(=O)[C@@H]2CN(Cc3ccc(F)cc3)C[C@H]12.O=C(O)C(F)(F)F,-43.77,
Cc1cccc(N2CCC3(CCN(C(=O)c4cccnc4)CC3)C2)n1.O=C(O)C(F)(F)F.O=C(O)C(F)(F)F,,38.81
Cl.c1cnc2c(c1)cc([C@@H]1CCCO1)n2CCN1CCOCC1,-1.684,
CC(C)(C)c1cnc(CN2CCC(CN3CCOCC3)CC2)o1,1.879,
COc1cccc(-c2cc(NCCN(C)C)nc3[nH]ccc23)n1,96.05,
O=C(C1CCCC1)N1C[C@@H]2CCN(c3cnccn3)C[C@@H]2C1.O=C(O)C(F)(F)F,-13.6,
CCN(CC)C1COc2c(cc(Br)c(C)c2C)C1=O (configuration not stated),-8.815,
Cn1cc(CN2CCC3(CCN(c4cnn(C)c4)C3=O)C2)cn1.O=C(O)C(F)(F)F (configuration not stated),,-6.498
CN1C(=O)CC(c2cnn(C)c2)C12CCN(CC1CCOCC1)CC2.O=C(O)C(F)(F)F (configuration not stated),-2.852,
CCOC(=O)C1(CCOC)CCCN(Cc2nccn2CC)C1 (configuration not stated),-20.23,
Cn1ccnc1C(=O)NCc1cnc2n1CCN(CC1CC1)CC2.O=C(O)C(F)(F)F.O=C(O)C(F)(F)F,-46.77,
Cc1noc(C)c1CN1C[C@@H]2COC[C@H](C(=O)N3CCOCC3)[C@@H]2C1.O=C(O)C(F)(F)F,-95.08,
CC(C)C(=O)NC1CC2(CCN(CC(=O)N(C)C)CC2)c2ccccc21.O=C(O)C(F)(F)F (configuration not stated),-88.42,
Cn1cccc1C(O)CNS(=O)(=O)c1ccccc1Br (configuration not stated),101.8,
CC(C)(C)c1ccc(C(=O)C2CCCN(C(=O)CNS(C)(=O)=O)C2)cc1 (configuration not stated),-41.24,
O=C1OCCN1CCCN1CCCC1c1ccc(O)cc1 (configuration not stated),-41.53,
COc1cccc(CNC2CCCOc3cc(C)ccc32)n1 (configuration not stated),,-17.07
